PubChem BioAssay AID1159580 (chemical genetic matrix, 2015)
“And” between values parts separate entries of the source, which are not always exact repeats. Identical values can stand only once. About 2,000 (36%) of roughly 5,500 compounds were called active. Inconclusive results (about 18%) are left out. No stated cut-off is given here; in the data, active means normalized growth mostly below about 0.91 (no sharp cut-off); inconclusive means no clear call, values can overlap the other calls; inactive means mostly above about 0.92. The list shows a part of the results.

Experiment: chemical genetic growth profiling, strain panel (AID 1159580);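 further: tested at 20 µM; growth read once vehicle control cultures reached saturation at 30 °C; 1 = growth at the plate median or of vehicle wells; lower values mean less growth of the strain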
Details: S. cerevisiae deletion strains, growth OD

Measured: normalized growth

CC(C(=O)O)c1cccc(C(=O)c2ccccc2)c1 (stereo not drawn)
inactive: locus YAL013W, strain DEP1, active compounds read low 1.01 | locus YAL021C, strain ccr4, active compounds read low 0.995 | locus YAL026C, strain drs2, active compounds read low 0.981 | locus YAL030W, strain snc1, active compounds read low 0.997 | locus YAL040C, strain CLN3, active compounds read low 1 | locus YBL061C, strain skt5, active compounds read low 0.998 | locus YBR009C, strain hhf1, active compounds read low 0.979 | locus YBR021W, strain FUR4, active compounds read low 1.01 | locus YBR023C, strain chs3, active compounds read low 0.985 | locus YBR171W, strain sec66, active compounds read low 0.98 | locus YBR229C, strain ROT2, active compounds read low 1 | locus YBR231C, strain swc5, active compounds read low 1 | locus YBR279W, strain paf1, active compounds read low 0.972 | locus YCL011C, strain gbp2, active compounds read low 0.991 | locus YCL016C, strain dcc1, active compounds read low 0.969 | locus YCL029C, strain bik1, active compounds read low 0.962 | locus YCL061C, strain MRC1 (second series), active compounds read low 1.01 | locus YCL069W, strain vba3, active compounds read low 0.983 | locus YCR088W, strain abp1, active compounds read low 0.989 | locus YDL005C, strain med2, active compounds read low 0.98 | locus YDL035C, strain GPR1, active compounds read low 1 | locus YDL040C, strain nat1, active compounds read low 0.986 | locus YDL074C, strain BRE1, active compounds read low 1.06 | locus YDL101C, strain DUN1, active compounds read low 1 | locus YDL134C, strain PPH21, active compounds read low 0.994 | locus YDL185W, strain tfp1, active compounds read low 0.941 | locus YDL192W, strain arf1, active compounds read low 0.978 | locus YDR001C, strain nth1, active compounds read low 0.983 | locus YDR069C, strain doa4, active compounds read low 0.984 | locus YDR101C, strain arx1, active compounds read low 1.02 | locus YDR137W, strain rgp1, active compounds read low 0.953 | locus YDR159W, strain sac3, active compounds read low 0.928 | locus YDR162C, strain NBP2, active compounds read low 0.979 | locus YDR195W, strain ref2 1.02 | locus YDR297W, strain sur2, active compounds read low 0.982 | locus YDR318W, strain mcm21, active compounds read low 0.969 | locus YDR334W, strain swr1, active compounds read low 0.984 | locus YDR335W, strain msn5, active compounds read low 1.01 | locus YDR363W, strain ESC2, active compounds read low 0.998 | locus YDR388W, active compounds read low 0.989 | locus YDR392W, strain spt3, active compounds read low 0.871 | locus YDR502C, strain sam2, active compounds read low 1 | locus YEL003W, strain gim4, active compounds read low 1 | locus YEL037C, strain rad23, active compounds read low 0.987 | locus YEL061C, strain CIN8 (second series), active compounds read low 0.996 | locus YEL061C, strain CIN8, active compounds read low 1 | locus YER002W, strain NOP16, active compounds read low 0.992 | locus YER015W, strain faa2, active compounds read low 0.966 | locus YER016W, strain bim1, active compounds read low 0.974 | locus YER110C, active compounds read low 0.957 | locus YER111C, strain swi4, active compounds read low 0.979 | locus YER155C, strain BEM2 (second series), active compounds read low 0.986 | locus YER155C, strain BEM2, active compounds read low 0.994 | locus YER167W, strain BCK2, active compounds read low 1 | locus YFR010W, strain ubp6, active compounds read low 1 | locus YGL078C, strain dbp3, active compounds read low 0.99 | locus YGL086W, strain mad1, active compounds read low 1.01 | locus YGL167C, strain pmr1, active compounds read low 0.991 | locus YGL173C, strain kem1, active compounds read low 1.01 | locus YGL227W, strain vid30, active compounds read low 1 | locus YGL240W, strain doc1, active compounds read low 0.995 | locus YGL248W, strain PDE1, active compounds read low 1.02 | locus YGL253W, strain hxk2, active compounds read low 0.984 | locus YGR078C, strain PAC10, active compounds read low 1.02 | locus YGR135W, strain pre9, active compounds read low 0.958 | locus YGR229C, strain SMI1, active compounds read low 1.01 | locus YGR252W, strain gcn5, active compounds read low 1.03 | locus YHR013C, strain ard1, active compounds read low 0.964 | locus YHR027C, strain rpn1, active compounds read low 1.01 | locus YHR030C, strain SLT2, active compounds read low 0.982 and 1.04 | locus YHR079C, strain IRE1 (second series), active compounds read low 0.974 | locus YHR079C, strain IRE1, active compounds read low 1.04 | locus YHR094C, strain hxt1, active compounds read low 0.979 | locus YHR129C, strain ARP1, active compounds read low 0.987 | locus YHR142W, strain chs7, active compounds read low 0.966 | locus YHR200W, strain rpn10, active compounds read low 0.955 | locus YIL066C, strain RNR3, active compounds read low 1.02 | locus YIL073C, strain SPO22, active compounds read low 0.868 | locus YIL125W, strain kgd1, active compounds read low 0.984 | locus YIR030C, strain dcg1, active compounds read low 0.961 | locus YJL092W, strain hpr5, active compounds read low 0.997 | locus YJL095W, strain BCK1 (second series), active compounds read low 0.978 | locus YJL095W, strain BCK1, active compounds read low 1.05 and 1.01 | locus YJL115W, strain asf1, active compounds read low 0.98 | locus YJL129C, strain trk1, active compounds read low 0.942 | locus YJL134W, strain LCB3, active compounds read low 0.991 | locus YJL154C, strain vps35, active compounds read low 0.982 | locus YJL164C, strain tpk1, active compounds read low 0.985 | locus YJL166W, strain qcr8, active compounds read low 0.999 | locus YJL168C, strain set2, active compounds read low 0.978 | locus YJL187C, strain SWE1 (second series), active compounds read low 1.03 | locus YJR043C, strain POL32, active compounds read low 1.03 | locus YJR066W, strain TOR1, active compounds read low 0.965
